This note sets out measurements from PubChem BioAssay.

The source made the active and inactive calls.

In this test the target is Luciferin 4-monooxygenase (Photinus pyralis) (UniProt P08659). Put plainly: firefly luciferase enzyme inhibitors, primary screen, biochemical, luminescence, purified enzyme, 2006 set (AID 1141).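 Further: cell-free assay with purified firefly luciferase at 100 ng per well in PBS; test concentration not given here.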 To be noted: SteadyGlo luminescence, 30 min, higher = more signal, called active from +8 up or from −8 down.
Chain of Luciferin 4-monooxygenase (Photinus pyralis) (P08659 whole entry, looked up): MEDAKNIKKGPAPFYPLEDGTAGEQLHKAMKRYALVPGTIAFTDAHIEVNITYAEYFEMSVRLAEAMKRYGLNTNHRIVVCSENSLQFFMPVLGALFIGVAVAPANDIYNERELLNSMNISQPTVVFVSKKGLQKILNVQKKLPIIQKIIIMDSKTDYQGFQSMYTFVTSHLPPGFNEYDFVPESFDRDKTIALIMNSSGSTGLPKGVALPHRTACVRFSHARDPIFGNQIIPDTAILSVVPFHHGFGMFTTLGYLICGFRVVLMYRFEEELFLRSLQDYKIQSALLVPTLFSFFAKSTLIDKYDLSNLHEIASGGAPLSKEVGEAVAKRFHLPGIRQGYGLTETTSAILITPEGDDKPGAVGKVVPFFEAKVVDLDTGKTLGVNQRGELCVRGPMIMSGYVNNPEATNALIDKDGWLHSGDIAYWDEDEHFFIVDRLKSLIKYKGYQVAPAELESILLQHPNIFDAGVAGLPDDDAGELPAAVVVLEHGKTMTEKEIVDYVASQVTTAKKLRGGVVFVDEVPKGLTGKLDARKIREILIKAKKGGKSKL
Take `CN1C(=O)C2C=CC(C(O)C#Cc3ccccc3)N(Nc3ccccc3)C2C1=O` (centres undefined): the z-score was -1.21 (inactive).

Consider `CN(C)c1ccc(C(O)C2C=CC3C(=O)N(c4ccccc4)C(=O)C3N2Nc2ccc([N+](=O)[O-])cc2)cc1` (centres undefined), for which the z-score was -0.421 (inactive).

Consider `CN(C)C(=O)[C@@]1(Cc2ccccc2CN=[N+]=[N-])N=C(c2ccc(OCCCO)cc2)O[C@H]1c1ccccc1CN=[N+]=[N-]`, for which the z-score is 0.184 (inactive).

As for `O=C1OCC=C[C@H]2OC34C=CCN(Cn5nnc6ccccc65)C(=O)[C@H]3N(CCCO)C(=O)[C@@H]4[C@@H]12` (some centres undefined), the z-score was 0.314 (inactive).

With `C[N+](C)(C)CCCCCCNC(=O)[C@H]1C[C@H]2C(=O)N[C@@H](Cc3ccccc3)C(=O)N2[C@H]1c1ccc(O)cc1`, the z-score was -0.555 (inactive).

Consider `COCCOC(=O)N1C(=O)[C@@]2(c3cc(C#CCCO)ccc31)[C@H](C(=O)Nc1nc3ccccc3s1)[C@H]1C(=O)O[C@H](c3ccccc3)[C@H](c3ccccc3)N1[C@@H]2c1ccccc1OCCO`, for which the z-score is -0.551 (inactive).

As for `COc1cc2c(cc1OC)CN(C(=O)[C@@H]1[C@H]3C(=O)O[C@H](c4ccccc4)[C@H](c4ccccc4)N3[C@H](c3ccc(OCCO)cc3)[C@@]13C(=O)Nc1ccc(C#CC4(O)CCCCCC4)cc13)CC2`, the z-score is -7.42 (inactive).

Consider `COc1cc(CO)cc(I)c1O[C@H]1C=C(C(=O)NCCO)C[C@@H](NCc2ccc(F)cc2)[C@@H]1O`, for which the z-score is -0.0701 (inactive).

For `[N-]=[N+]=NCc1ccccc1C[C@@]1(C(=O)NCc2ccccc2)N=C(c2ccc(OCCCO)cc2)O[C@@H]1c1ccccc1N=[N+]=[N-]`, the z-score was -6.99 (inactive).
